Drawing on PubChem BioAssay (NCATS), this text covers Potency, outcome and activation for nine compounds.

Assay [1] addresses Cytochrome P450 1A2 (Homo sapiens) (UniProt P05177). The assay can be described thus: p450-cyp1a2 (AID 410; calls by dose curve; note: potency is the fitted concentration of half-maximal effect). The method in brief: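 Luminescent readout of luciferin formed from Luciferin-ME by human CYP1A2; data normalized against complete inhibition by 57 uM furafylline. Enzyme 20nM, substrate 100uM at Km, 100mM KPO4 buffer, 60 min reaction at room temperature.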
The target of assay [2] is Mitogen-activated protein kinase 10 (Mus musculus) (UniProt Q61831). Kind of assay: JNK3 AlphaScreen Assay (AID 530; active = well fitted curve in either direction with a large enough effect, not every such curve was filed as active;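 note: kinase came from lysate of stimulated human HepG2 cells; signal reports phosphorylation of biotinylated GST-cJun 1-79 at Ser73 with 10 µM ATP; series mostly up to about 57 µM; % is set by controls: 0 for no effect and ±100 for the full control effect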). The method in brief:
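Inhibitors reduce antibody binding to phosphorylated biotin-cJun, lowering AlphaScreen luminescence. Lysates from HepG2 cells pre-activated by IL-1beta plus TNF-alpha supplied JNK3; compounds were titrated.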

Assay [3] has as its target Cytochrome P450 2C9 (Homo sapiens) (UniProt P11712). The assay can be described thus: qHTS Assay for Inhibitors and Substrates of Cytochrome P450 2C9 (AID 883). Note: nearly all actives have a fitted effect of over 60% in size. Note: potency is the fitted concentration of half-maximal effect. In short, it runs like this: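 CYP2C9 deoxyluciferin hydroxylation, 37C, 60 min with NADPH regeneration; 10nM enzyme, 100uM Luciferin-H (KM). Glo detection reagent stopped reaction; luminescence normalized to sulphaphenazole (57uM) full inhibition.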

Assay [4] concerns the target Cytochrome P450 3A4 (Homo sapiens) (UniProt P08684). The assay can be described thus: qHTS Assay for Inhibitors and Substrates of Cytochrome P450 3A4 (AID 884). Note: potency is the fitted concentration of half-maximal effect; nearly all actives have a fitted effect of over 50% in size. The method in brief:
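20 nM human CYP3A4 with 25 uM Luciferin-PPXE (at KM) in 200 mM KPO4, preincubated 10 min with compound; NADPH regeneration started a 60 min RT reaction. Luciferin detected by luminescence, normalized to 57 uM ketoconazole as full inhibition.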
On the technique in general: qHTS replaces the single test concentration by a dilution series.

In assay [5] the target is Glucocorticoid receptor (Homo sapiens) (UniProt P04150). Kind of assay: GR-EFC Redistribution (AID 451; calls by dose curve; note: potency is the fitted concentration of half-maximal effect). To be noted: CHO-K1 GR-EFC translocation, beta-gal luminescence, 2 h. The method in brief: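 CHO-K1 cells stably expressing nuclear-localized β-gal enzyme acceptor and GR fused C-terminally to the enzyme donor fragment; ligand-driven nuclear translocation restores β-gal by complementation. Compounds titrated up to 46 uM final, 2 h at 37 °C; luminescence read.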

Assay [6] concerns the target 3',5'-cyclic-AMP phosphodiesterase 4B (Homo sapiens) (UniProt Q07343). Kind of assay: qHTS Assay for Inhibitors of PDE-IV (AID 607; active = well fitted activation curve with a large enough effect in the main read-out, with a control signal flat, not every such curve was filed as active; note: % of control where 0% means no effect). In short, it runs like this:
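The readout is membrane depolarisation from a cAMP-sensing CNG channel, detected with a potential dye at ex 535/em 590. Cells were HEK293-derived (endogenous PDE-IV) at 1000 cells/well, titrated up to 22.9 uM final.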

Assay [7] concerns the target Cytochrome P450 2D6 (Homo sapiens) (UniProt P10635). The assay can be described thus: qHTS Assay for Inhibitors and Substrates of Cytochrome P450 2D6 (AID 891). Note: nearly all actives have a fitted effect of over 60% in size. Note: potency is the fitted concentration of half-maximal effect. In short, it runs like this: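 Human CYP2D6 (5 nM) with 30 uM Luciferin-ME EGE (at Km) in 100 mM KPO4, compound preincubated 10 min, then NADPH regeneration system for 60 min at room temperature. Luciferin read by luminescence; normalized to 1.43 uM quinidine.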

Assay [8] deals with Glucocorticoid receptor (Homo sapiens) (UniProt P04150). The assay can be described thus: GR-GFP Redistribution (AID 450;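 active = compounds whose dose series gives a full or clear partial fitted curve of increased nuclear translocation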; note: potency is the fitted concentration of half-maximal effect). To be noted: U2OS GR-GFP nuclear translocation, laser cytometry, 2 h.
Assay [9] concerns the target Cytochrome P450 2C19 (Homo sapiens) (UniProt P33261). The assay can be described thus: qHTS Assay for Inhibitors and Substrates of Cytochrome P450 2C19 (AID 899). Note: nearly all actives have a fitted effect of over 60% in size. Note: potency is the fitted concentration of half-maximal effect. The method in brief:
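In 50mM KPO4, the reaction held 5nM enzyme and KM-level (10uM) Luciferin-H EGE; it ran 60 min at 37C after NADPH regeneration and a 10 min compound preincubation. Luminescence values were scaled to 57uM ketoconazole as complete inhibition.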

In assay [10] the target is Cytochrome P450 3A4 (Homo sapiens) (UniProt P08684). The assay can be described thus: qHTS Assay for Activators of Cytochrome P450 3A4 (AID 885). Note: nearly all actives have a fitted effect of over 65% in size. The method in brief: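 Steps: enzyme/substrate mix dispensed; compound added, 10 min RT; NADPH regeneration solution added, 60 min RT; luciferin detection buffer stops reaction; 20 min later luminescence measured.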
The target in assay [11] is Guanine nucleotide-binding protein G(i) subunit alpha-1 (Homo sapiens) (UniProt P63096). The assay can be described thus: qHTS Assay for Inhibitors of RGS12 GoLoco Motif Activity (Green Fluorophore) (AID 879). Note: potency is the fitted concentration of half-maximal effect. The method in brief: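 Fluorescence polarization assay: 50 nM Gαi1 with 10 nM FITC-labeled RGS12 GoLoco peptide in 10 mM Tris pH 7.5, 150 mM NaCl, 0.1 mM GDP, 0.05% NP40, 10 min at room temperature with compound.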

Assay [12] is described as follows: qHTS Assay for Identification of Small Molecule Agonists for Hypoxia Response Element Signaling Pathway (AID 914; active = well fitted activation curve with a large enough effect in the signal ratio, with a control signal flat, not every such curve was filed as active; the % refers to the signal ratio; note: % of control where 0% means no effect). To be noted: ME-180 HRE-bla reporter, beta-lactamase ratio, CoCl2, 17 h; activation: hits give high values. The method in brief: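 ME-180 cells carrying an HRE-driven beta-lactamase reporter were treated with compounds in a titration series plus an EC50 level of CoCl2 for 17 h at 37 degrees Celsius; CCF4 readout as the 460nm/530nm ratio gave AC50 values.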

The nature of assay [13]: qHTS Assay for Identification of Small Molecule Antagonists for Thrombopoietin (TPO) Signaling Pathway (AID 918). Note: potency is the fitted concentration of half-maximal effect; nearly all actives have a fitted effect of over 60% in size. To be noted: TPO-dependent cell signaling reporter, antagonist mode. The method in brief: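 Ba/F3 (murine, hTPO-R, GPIIb-luc reporter); overnight IL-3 withdrawal; cpd + TPO 26 pM final (EC50); 24 h 37 C/5% CO2; Steadylite luminescence after 10 min RT.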
Assay [14] addresses Muscarinic acetylcholine receptor M1 (Rattus norvegicus) (UniProt P08482). Kind of assay: qHTS Assay for Antagonists of Acetylcholine Muscarinic M1 Receptor: Kinetic Measurement of Intracellular Calcium Response (AID 943).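 Note: Fluo-4 calcium signal as peak divided by basal fluorescence over 4 min; series mostly up to about 35 µM; nearly all actives have a fitted effect of over 75% in size.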 In short, it runs like this:
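Rat M1-CHO cells, 2000/well, overnight → Fluo-4 no-wash dye with probenecid, 1 h 37C → compound 10 min, room temp → basal read 6 s → carbachol EC80 (100 nM) → 4 min kinetic read; peak/basal.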

Assay [15] has the same target. The assay can be described thus: qHTS Assay for Antagonists of Acetylcholine Muscarinic M1 Receptor: Measurement of IP-One Response (AID 944). Note: nearly all actives have a fitted effect of over 75% in size. In short, it runs like this: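 M1-CHO (rat), 2000 cells/well, overnight recovery; cpd 10 min; carbachol EC80 (200 nM), 30 min, HEPES buffer + 50 mM LiCl pH 7.4; IP-One HTRF, Ex 337, Em 620/665 nm.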
In assay [16] the target is Pyruvate kinase (Leishmania mexicana) (UniProt Q27686). The assay can be described thus: qHTS Validation Assay for Inhibitors of Leishmania Mexicana Pyruvate Kinase (AID 945). Note: potency is the fitted concentration of half-maximal effect. The method in brief:
(§1)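 LmPYK E451W 0.2 nM; 0.5 mM PEP, 0.1 mM ADP, 7 mM MgCl2, 50 mM KCl, imidazole pH 7.2, 0.01% Tween 20, 0.05% BSA; 1 h RT; PKLight luminescence; DMSO-normalized.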

Assay [17] has as its target Pyruvate kinase PKM (Homo sapiens) (UniProt P14618). The assay can be described thus: qHTS Assay for Activators of Human Muscle Pyruvate Kinase (AID 954; active = well fitted curve in the direction sought with a large enough effect, not every such curve was filed as active;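 note: 0% = uninhibited enzyme and -100% = no enzyme or full thiadiazolimine inhibition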). The method in brief: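 Reaction: 0.1 nM purified PKM2 with 0.5 mM phosphoenolpyruvate and 0.1 mM ADP, room temperature, 1 h. Readout: luciferase-based ATP luminescence after stop reagent. Activators judged against a 0.3 nM enzyme column.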

For assay [18] the target is unchanged. The assay can be described thus: qHTS Assay for Inhibitors of Human Muscle Pyruvate Kinase (AID 958). The method in brief: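 Compound pinned into substrate mix (0.5 mM PEP, 0.1 mM ADP), then 0.1 nM PKM2 added; 1 h, RT. Stop/detection luciferase reagent added, luminescence read. Normalized to no-inhibition and no-enzyme or reference-inhibitor controls.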
For assay [19], the target named is Pyruvate kinase (Leishmania mexicana) (UniProt Q27686). The assay can be described thus: qHTS Validation Assay for Activators of Leishmania Mexicana Pyruvate Kinase (AID 959). The method in brief: as §1
The target of assay [20] is Alpha-galactosidase A (Homo sapiens) (UniProt P06280). Kind of assay: Counterscreen for Glucocerebrosidase Inhibitors: qHTS Assay for Human alpha-Galactosidase at pH 4.5 (AID 992). Note: 0% is about no effect. In short, it runs like this:
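Concentration-response curves (0.7 nM to 77 uM final) were modeled with the Hill equation to give AC50. Reactions: 2 nM enzyme, 80 uM fluorogenic alpha-galactoside, pH 4.5 citric acid buffer, 20 min, room temperature.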
Background: Counterscreens check selectivity or assay interference.

Assay [21] has as its target alpha-glucosidase (Oryza sativa, rice) (UniProt Q653V4). The assay can be described thus: Counterscreen for Glucocerebrosidase Inhibitors: qHTS Assay for Rice alpha-Glucosidase at pH 5.0 (AID 997).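 Note: 0% = full activity with enzyme and -100% = basal without enzyme.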 In short, it runs like this:
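Rice alpha-glucosidase (4 nM final) with 400 uM 4-methylumbelliferyl-alpha-D-glucopyranoside in citrate buffer pH 5.0, 20 min at room temperature, stopped at pH 10; fluorescence 365/440 nm, compounds 0.7 nM–77 uM, AC50 from Hill fits.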

The structures appear in SMILES notation. A number with no mark means an inactive call. Inconclusive results are not listed. Activity calls are given as the source filed them. Unless noted, calls come from the whole dose curve; as a rule, active = well fitted curve in the direction sought with a large enough effect; inconclusive = small, poorly fitted or top-dose-only effect, or another doubt; inactive = no such curve, though single readings can be large; an effect the other way counts as inactive or inconclusive.

Chain of 3',5'-cyclic-AMP phosphodiesterase 4B (Homo sapiens) (Q07343 whole entry, looked up): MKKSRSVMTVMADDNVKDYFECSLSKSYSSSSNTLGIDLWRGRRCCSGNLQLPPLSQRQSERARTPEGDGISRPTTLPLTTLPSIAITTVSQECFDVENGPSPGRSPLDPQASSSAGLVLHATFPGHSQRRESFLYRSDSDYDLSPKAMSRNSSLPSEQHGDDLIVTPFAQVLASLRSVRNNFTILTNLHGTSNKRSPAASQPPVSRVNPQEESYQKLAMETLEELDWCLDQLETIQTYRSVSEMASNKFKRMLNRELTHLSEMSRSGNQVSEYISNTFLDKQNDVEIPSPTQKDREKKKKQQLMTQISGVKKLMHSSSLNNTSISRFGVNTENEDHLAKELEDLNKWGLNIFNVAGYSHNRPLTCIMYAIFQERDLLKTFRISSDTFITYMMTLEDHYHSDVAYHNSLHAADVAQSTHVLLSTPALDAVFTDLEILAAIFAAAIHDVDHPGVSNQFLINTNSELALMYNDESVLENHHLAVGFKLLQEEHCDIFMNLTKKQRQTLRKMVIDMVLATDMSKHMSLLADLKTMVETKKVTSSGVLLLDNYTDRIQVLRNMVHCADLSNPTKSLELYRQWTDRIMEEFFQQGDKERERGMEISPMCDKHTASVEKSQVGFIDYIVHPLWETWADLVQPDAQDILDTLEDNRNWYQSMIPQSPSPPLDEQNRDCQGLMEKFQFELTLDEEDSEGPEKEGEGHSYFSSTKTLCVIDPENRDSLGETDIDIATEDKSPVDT
Chain of Cytochrome P450 2C19 (Homo sapiens) (P33261 whole entry, looked up): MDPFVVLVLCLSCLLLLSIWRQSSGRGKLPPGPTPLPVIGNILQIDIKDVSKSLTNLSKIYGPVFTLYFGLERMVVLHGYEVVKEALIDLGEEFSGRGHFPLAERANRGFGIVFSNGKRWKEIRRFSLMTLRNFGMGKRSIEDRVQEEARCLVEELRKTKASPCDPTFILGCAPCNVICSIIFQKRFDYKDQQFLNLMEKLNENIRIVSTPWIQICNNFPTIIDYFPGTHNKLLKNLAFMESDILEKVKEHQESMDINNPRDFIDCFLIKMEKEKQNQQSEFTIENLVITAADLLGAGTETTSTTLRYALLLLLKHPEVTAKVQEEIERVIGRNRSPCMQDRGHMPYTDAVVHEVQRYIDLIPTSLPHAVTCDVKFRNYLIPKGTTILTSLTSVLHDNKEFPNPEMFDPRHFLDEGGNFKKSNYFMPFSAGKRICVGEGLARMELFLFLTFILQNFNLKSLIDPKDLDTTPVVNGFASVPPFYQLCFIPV
Chain of Cytochrome P450 3A4 (Homo sapiens) (P08684 whole entry, looked up): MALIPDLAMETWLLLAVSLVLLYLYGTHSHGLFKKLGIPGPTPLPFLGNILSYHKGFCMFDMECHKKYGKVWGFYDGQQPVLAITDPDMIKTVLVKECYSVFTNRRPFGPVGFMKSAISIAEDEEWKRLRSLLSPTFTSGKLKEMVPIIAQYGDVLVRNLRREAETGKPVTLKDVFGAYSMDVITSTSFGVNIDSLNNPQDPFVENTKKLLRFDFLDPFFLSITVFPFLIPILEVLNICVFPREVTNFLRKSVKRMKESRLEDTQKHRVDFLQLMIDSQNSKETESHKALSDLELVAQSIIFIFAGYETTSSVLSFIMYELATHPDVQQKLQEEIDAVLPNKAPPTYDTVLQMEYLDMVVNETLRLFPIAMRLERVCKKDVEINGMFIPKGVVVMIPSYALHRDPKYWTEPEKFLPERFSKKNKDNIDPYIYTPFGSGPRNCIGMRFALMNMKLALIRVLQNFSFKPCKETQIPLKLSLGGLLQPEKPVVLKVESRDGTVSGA
Chain of Cytochrome P450 2D6 (Homo sapiens) (P10635 whole entry, looked up): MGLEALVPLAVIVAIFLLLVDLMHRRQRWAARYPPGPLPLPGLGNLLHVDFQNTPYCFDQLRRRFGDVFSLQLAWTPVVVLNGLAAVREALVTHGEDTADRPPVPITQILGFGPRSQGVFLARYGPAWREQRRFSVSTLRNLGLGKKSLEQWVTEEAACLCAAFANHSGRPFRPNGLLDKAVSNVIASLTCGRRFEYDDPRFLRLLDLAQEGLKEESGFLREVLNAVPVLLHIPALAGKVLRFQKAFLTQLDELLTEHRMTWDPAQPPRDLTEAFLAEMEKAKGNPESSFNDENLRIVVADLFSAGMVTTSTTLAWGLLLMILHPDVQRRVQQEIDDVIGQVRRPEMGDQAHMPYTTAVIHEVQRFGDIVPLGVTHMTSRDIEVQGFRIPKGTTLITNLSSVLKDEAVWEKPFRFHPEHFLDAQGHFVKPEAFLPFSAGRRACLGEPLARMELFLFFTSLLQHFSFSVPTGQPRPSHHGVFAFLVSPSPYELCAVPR
Chain of Cytochrome P450 1A2 (Homo sapiens) (P05177 whole entry, looked up): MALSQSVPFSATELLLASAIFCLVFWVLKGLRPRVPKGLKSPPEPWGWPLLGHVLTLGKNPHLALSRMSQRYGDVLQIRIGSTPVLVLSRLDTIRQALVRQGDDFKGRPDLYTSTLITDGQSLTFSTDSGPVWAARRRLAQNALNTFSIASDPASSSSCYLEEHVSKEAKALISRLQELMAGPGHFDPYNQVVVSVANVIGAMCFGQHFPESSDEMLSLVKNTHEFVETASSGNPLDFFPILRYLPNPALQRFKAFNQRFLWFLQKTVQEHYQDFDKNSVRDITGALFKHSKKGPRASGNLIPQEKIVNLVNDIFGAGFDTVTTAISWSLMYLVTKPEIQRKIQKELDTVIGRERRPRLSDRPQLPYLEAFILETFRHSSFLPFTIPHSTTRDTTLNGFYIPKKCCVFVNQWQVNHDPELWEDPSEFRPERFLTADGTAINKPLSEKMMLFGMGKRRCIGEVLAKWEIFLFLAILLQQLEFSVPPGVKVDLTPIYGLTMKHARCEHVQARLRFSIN
Chain of Cytochrome P450 2C9 (Homo sapiens) (P11712 whole entry, looked up): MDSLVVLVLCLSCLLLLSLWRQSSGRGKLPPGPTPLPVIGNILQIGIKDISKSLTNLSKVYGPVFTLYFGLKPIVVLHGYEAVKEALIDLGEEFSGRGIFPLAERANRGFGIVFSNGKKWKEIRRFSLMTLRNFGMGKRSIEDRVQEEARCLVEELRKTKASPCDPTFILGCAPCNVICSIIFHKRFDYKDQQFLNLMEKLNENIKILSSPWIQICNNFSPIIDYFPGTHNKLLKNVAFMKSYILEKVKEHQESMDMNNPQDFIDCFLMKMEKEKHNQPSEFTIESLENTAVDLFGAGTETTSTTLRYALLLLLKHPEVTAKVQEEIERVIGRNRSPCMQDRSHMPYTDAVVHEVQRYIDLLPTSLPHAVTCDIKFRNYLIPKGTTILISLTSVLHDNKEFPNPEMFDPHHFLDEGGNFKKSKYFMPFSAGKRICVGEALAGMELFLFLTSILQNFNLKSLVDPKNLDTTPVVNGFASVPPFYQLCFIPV
Chain of Glucocorticoid receptor (Homo sapiens) (P04150 whole entry, looked up, the tested form may be a part): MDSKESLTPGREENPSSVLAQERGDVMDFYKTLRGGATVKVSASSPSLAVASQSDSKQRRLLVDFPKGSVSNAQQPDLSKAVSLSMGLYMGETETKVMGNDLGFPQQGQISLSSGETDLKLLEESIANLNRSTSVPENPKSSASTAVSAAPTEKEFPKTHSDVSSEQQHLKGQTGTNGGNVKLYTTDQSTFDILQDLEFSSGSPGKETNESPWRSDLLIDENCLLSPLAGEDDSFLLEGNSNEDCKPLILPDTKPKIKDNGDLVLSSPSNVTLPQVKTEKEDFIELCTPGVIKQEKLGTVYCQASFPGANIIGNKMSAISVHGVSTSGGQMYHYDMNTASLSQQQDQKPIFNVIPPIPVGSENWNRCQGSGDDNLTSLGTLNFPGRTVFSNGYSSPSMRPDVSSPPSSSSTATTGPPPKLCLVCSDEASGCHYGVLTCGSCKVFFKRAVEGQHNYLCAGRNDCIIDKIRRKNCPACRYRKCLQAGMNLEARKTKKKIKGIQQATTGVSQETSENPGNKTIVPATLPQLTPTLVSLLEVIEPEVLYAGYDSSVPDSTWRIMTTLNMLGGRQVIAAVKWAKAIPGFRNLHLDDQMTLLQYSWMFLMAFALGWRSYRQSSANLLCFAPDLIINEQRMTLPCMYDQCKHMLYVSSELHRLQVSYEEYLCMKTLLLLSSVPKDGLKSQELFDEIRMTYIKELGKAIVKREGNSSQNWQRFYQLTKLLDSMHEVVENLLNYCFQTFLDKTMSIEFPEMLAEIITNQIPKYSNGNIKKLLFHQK
Chain of Pyruvate kinase PKM (Homo sapiens) (P14618 whole entry, looked up): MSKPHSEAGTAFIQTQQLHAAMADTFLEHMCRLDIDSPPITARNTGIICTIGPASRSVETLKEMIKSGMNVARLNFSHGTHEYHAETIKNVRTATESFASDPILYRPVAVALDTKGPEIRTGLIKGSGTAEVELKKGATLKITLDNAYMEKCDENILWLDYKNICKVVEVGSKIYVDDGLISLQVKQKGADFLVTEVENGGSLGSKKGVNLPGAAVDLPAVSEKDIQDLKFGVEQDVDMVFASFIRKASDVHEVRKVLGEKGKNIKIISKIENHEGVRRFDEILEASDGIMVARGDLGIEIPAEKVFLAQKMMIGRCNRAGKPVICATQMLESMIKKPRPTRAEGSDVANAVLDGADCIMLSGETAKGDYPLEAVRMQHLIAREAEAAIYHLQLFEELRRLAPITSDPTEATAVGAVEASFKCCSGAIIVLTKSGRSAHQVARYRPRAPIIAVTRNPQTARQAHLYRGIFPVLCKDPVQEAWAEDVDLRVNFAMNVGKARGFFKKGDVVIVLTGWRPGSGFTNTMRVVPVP
Chain of Muscarinic acetylcholine receptor M1 (Rattus norvegicus) (P08482 whole entry, looked up): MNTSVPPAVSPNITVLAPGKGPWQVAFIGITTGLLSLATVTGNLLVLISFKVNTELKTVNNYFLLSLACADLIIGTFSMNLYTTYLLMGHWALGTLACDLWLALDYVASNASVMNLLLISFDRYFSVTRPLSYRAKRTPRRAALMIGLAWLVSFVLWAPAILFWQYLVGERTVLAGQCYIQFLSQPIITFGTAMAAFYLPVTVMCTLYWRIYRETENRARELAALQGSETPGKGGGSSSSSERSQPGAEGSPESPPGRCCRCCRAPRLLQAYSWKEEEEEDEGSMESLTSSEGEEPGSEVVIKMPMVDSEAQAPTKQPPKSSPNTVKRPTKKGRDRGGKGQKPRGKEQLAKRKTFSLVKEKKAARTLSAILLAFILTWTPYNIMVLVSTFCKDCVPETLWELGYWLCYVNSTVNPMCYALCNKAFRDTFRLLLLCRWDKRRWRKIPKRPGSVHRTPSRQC

For `O=P(c1ccccc1)(c1ccccc1)N1CC2(CC2)CC(O)(c2ccccc2)C1` (stereo not drawn), the Potency entry in assay [1] was “inactive”. The result in [2] was inactive.
In the case of `C=C(CC1(C(C)NP(=O)(c2ccccc2)c2ccccc2)CC1)c1ccccc1` (stereo not drawn), the Potency was 15.8 µM (active) in assay [1], 7.94 µM (active) in assay [3] and 3.98 µM (active) in assay [4]. Moreover, the compound was called inactive in assay [2].
As for `CCN(CC)c1ncnc2c1ncn2[C@@H]1O[C@@H](COP(=O)(O)OP(=O)(O)C(Br)(Br)P(=O)(O)O)[C@H](O)[C@H]1O`, the Potency in [1] is 39.8 µM (active); in assay [5], > 46 µM; in assay [7], 0.631 µM (active). In addition, the call in assay [2] and in assay [6] was inactive.
Consider `CC[C@H]1[C@@H]2C[C@@H]3[C@@H]4N(C)c5ccccc5[C@@]45C[C@@H]([C@H]2[C@@H]5O)N3[C@@H]1O`, for which the Potency result in assay [1], in assay [3] and in [9] was “inactive” throughout. Further, the Potency in assay [8] was > 46 µM; in [5], > 46 µM; in assay [7], 3.16 µM (active). For the same compound, the compound was called inactive in assay [2].
`CC(C)[C@]1(NC(=O)[C@H]2C=C3c4cccc5[nH]cc(c45)C[C@H]3N(C)C2)O[C@@]2(O)[C@H]3CCCN3C(=O)[C@H](Cc3ccccc3)N2C1=O`: the Potency is 31.6 µM (active) in assay [1], > 46 µM in assay [8] and 2 µM (active) in assay [9]. Moreover, in [7], the Potency entry was “inactive”.
Turning to `CCCC[C@@H]1C[C@H]1C(NP(=O)(c1ccccc1)c1ccccc1)c1ccc(Cl)cc1` (stereo partly drawn), the Potency entry in assay [1] and in [7] was “inactive” each time. Besides, the call in assay [2] was inactive.
As to `CCC/C=C(\CCC)C(NP(=O)(c1ccccc1)c1ccccc1)c1ccccc1` (stereo not drawn), the Potency is 15.8 µM (active) in assay [1] and 6.31 µM (active) in assay [4]. For the same compound, the result in assay [2] was inactive. Also, in [10], the Potency result is “inactive”.
As for `CCN1C[C@@]2(COC(=O)c3ccccc3N3C(=O)C[C@H](C)C3=O)CC[C@H](OC)[C@@]34[C@@H]5CC6[C@@H](OC)C[C@@](O)([C@H]5[C@H]6OC)C(O)([C@@H]13)[C@@H](OC)[C@H]24`, the Potency result in [1], in assay [3], in [7] and in assay [9] was “inactive” each time. Moreover, the outcome in assay [2] and in assay [6] was inactive.
`CN[C@@H](C)[C@@H](O)c1ccccc1`: the Potency in [1] was 3.16 µM (active); in assay [8], > 46 µM; in [11] it was 7.94 µM (active); in assay [3], 0.794 µM (active); in [7], 12.6 µM (active); in assay [9], 1.58 µM (active). The results for the Potency in assay [13], in assay [16] and in assay [18] were 3.16 µM (active), 10 µM (active) and 7.94 µM (active), respectively. The compound was called inactive in assay [6], in [17], in assay [19], in assay [20] and in [21]. Besides, the Potency entry in [10], in assay [14] and in assay [15] was “inactive” in each case. Besides, the activation in [12] is 24.4%.
